Measured values published in ChEMBL document CHEMBL4513216, “Probing the Open Global Health Chemical Diversity Library for Multistage-Active Starting Points for Next-Generation Antimalarials” (ACS Infect Dis, 2020).
Hit rate of the full screen: of about 69,000 compounds, about 8,600 (12%) showed an effect of 50% or more. This excerpt belongs to a sample that is enriched for strong results.

System: Plasmodium berghei
Assay: Screen against P. berghei liver stage (PbLuc), transformed with Luciferase, at 10uM
Type: functional, HepG2
Details: tested at 10 uM

SMILES	INHIBITION [%]
CCc1nc(C2CCCN2Cc2nccn2CC(F)(F)F)no1 (centres undefined)	28.8
Cc1cnn(CC2CN(CC(=O)Nc3cccnc3)CCO2)c1 (centres undefined)	67.5
CCn1cc(NC(=O)NCC(C)(C)N2CCc3ccccc3C2)cn1	-31.8
Cc1ccnc(N2C[C@H]3CC[C@@H](C2)N(CC2CCC2)C3=O)n1	-4.35
CN(C)C(=O)CN1CCC2(CCN(S(=O)(=O)C3CC3)CC2)C1=O	32.1
COCC(=O)NC1CC2(CCN(CCF)CC2)Oc2ccccc21 (centres undefined)	-5.94
c1coc(-c2nc(CNC3CCCNC3)no2)c1 (centres undefined)	-25.6
Cc1nccc(NCc2cncc3c2CCN(CC2CCOC2)C3)n1 (centres undefined)	91.9
CN1CCN(C2CCN(CCOc3ccc(C#N)cc3)CC2)C1=O	41.5
COC(=O)c1cccc(CN(C)C(C)c2ccccn2)c1 (centres undefined)	14.8
CC(=O)N1CC[C@@H]2O[C@@H](COCc3csc(C)n3)CC[C@@H]21	6.6
CC1CCc2nc(O)c(C(=O)NCCc3cccs3)cc2C1 (centres undefined)	-111
Cc1ccccc1C(=O)NCCCN1CCc2ccccc2C1	25.6
Cn1cc(C(=O)CC2CCCN2C(=O)c2coc3ccccc23)cn1 (centres undefined)	3.15
Cc1ccc(C2CCCN(S(=O)(=O)N3CCOCC3)C2)nc1 (centres undefined)	19.85
CCc1cc(O)n2nc(C3CCN(C(=O)c4cccnc4)CC3)cc2n1	13.3
CS(=O)(=O)c1ccc(NCc2ccc(F)cc2)cn1	-32.7
O=C(Cc1ccccc1)C1CCCN(Cc2cncn2C2CCCC2)C1 (centres undefined)	69
COCC(=O)N1C[C@H]2CNC[C@@]2(C(=O)NCc2c(C)noc2C)C1	-31.9
CCS(=O)(=O)N1CCC2(CC1)COC(COc1cccnc1)C2 (centres undefined)	5.63
CC1c2ncc(CN3CCN(C)CC3)n2CCN1CC1CC1 (centres undefined)	-10.4
c1cncc(CN2CCC(c3ccc4c(c3)OCO4)CC2)c1	6.4
Cc1cnc(CNC(=O)NCc2cccnc2N(C)C)s1	45.8
Cc1ccnc(NC(=O)c2cnc(C3CCCNC3)cn2)c1 (centres undefined)	37.35
Cc1ccn(-c2ccnc(N3CCSCC3)n2)n1	30

SMILES	INHIBITION [%]
CO[C@@H]1CCN(Cc2ccc(C)o2)[C@H]1Cc1ccccc1	3.88
Cc1ccc(CN2CCC(Cc3nnc(CO)n3C)CC2)cc1C	4.48
CCc1ncc2c(n1)CN(Cc1nc(-c3cccnc3)no1)CC2	-10.6
CCc1ccc(C(=O)Nc2ccc3c(c2)N(C)CCN(C)C3)o1	66.9
c1cc(-c2cncnc2)cc(-c2ccn(CC3CCNC3)n2)c1 (centres undefined)	46.4
Cc1c(OCC(=O)NCc2ccccc2)c(=O)ccn1C	57.3
CS(=O)(=O)N1CCN(CC(=O)Nc2cccc(Cl)c2)CC1	6.83
O=C([C@H]1CN(Cc2ccc(F)cc2)C[C@H]2OCC[C@@H]12)N1CCCO1	24.9
Cc1cnn(CC2CCCCN2Cc2cnc(C)s2)c1 (centres undefined)	-7.05
CCc1ccc(CNC(=O)c2ccc(N3CCOC3=O)cc2)s1	78.2
c1cncc(CN2CCc3c(CNc4nccs4)n[nH]c3C2)c1	33
Cc1nn(C)c(C)c1CN1CCN(CC2(O)CCCN(C)C2)CC1 (centres undefined)	20.9
CNC(=O)CC1COCCN1C(=O)C1(c2ccc(Cl)cc2)CCC1 (centres undefined)	52.1
CCn1ccnc1CN1CCN(CCc2ccncc2)CC1C (centres undefined)	24.7
CCCn1[nH]c(CNc2ccccc2)nc1=O	32.5
O=C(Cn1nc(-c2ccc(F)cc2)oc1=O)NCC1CCCO1 (centres undefined)	-36.1
CC(C)Nc1nc2c(cc1C(=O)N(C)C)CCNCC2	-3.83
COC(=O)C(C)(C)NC(=O)c1cnc(Cc2ccc(F)cc2)s1	92.8
CCCc1noc(C2CC(=O)N(CCN(C)C)C2)n1 (centres undefined)	20.9
COc1ccc(CN(C)Cc2c(C)noc2C)c(Cl)c1OC	14.3
Cc1nc(NCCc2noc(C3CCCO3)n2)c2sccc2n1 (centres undefined)	82.2
O=C(c1cccnc1)N1CCOC2(COCCN(c3cncnc3)C2)C1 (centres undefined)	-2.41
CN1C[C@H](O)[C@]2(CCN(C(=O)COc3ccccc3)C2)S1(=O)=O	9.36
CC(C)c1ccc(-c2nonc2N)cc1	-15.2
c1nc(N2CCCC2Cn2cncn2)c2ccsc2n1 (centres undefined)	33

SMILES	INHIBITION [%]
O=C(NCCC1=CCCCC1)NCc1nnc2n1CCC2	40.3
Cc1nc[nH]c1CN1C[C@H]2CC[C@@H](C1)N(C(=O)CCNS(C)(=O)=O)C2	26.8
CCC(CC)c1cc(CNC(=O)N2CCCC(N(C)C)C2)on1 (centres undefined)	-34
Cc1nn(C)c(C)c1S(=O)(=O)N1CC[C@H]2O[C@@H](C)C[C@H]2C1	17.4
Cc1cnn(CCNCC(O)c2cccc(Br)c2)c1 (centres undefined)	16.8
COc1ccc(-n2ncc3c2NC(=O)CSC3C(C)C)cc1 (centres undefined)	5.51
CCN(C(=O)CN1CCCC1c1cc(C)no1)c1ccccc1C (centres undefined)	62.4
CCCn1cc2c(C(F)F)cc(SCC(=O)O)nc2n1	32.3
CC(C)OCCC(=O)NCCc1csc(N2CCCC2)n1	48.3
Cc1cnn(CC2CN(CC(=O)Nc3ccncc3)CCO2)c1 (centres undefined)	11.2
CS(=O)(=O)c1ccc(CNc2nccc(C(F)(F)F)n2)cc1	-33.9
Fc1ccccc1OCCc1cc(C2CCNC2)n[nH]1 (centres undefined)	-14.1
COCC(=O)N1CCC2(CC1)CC(=O)N(Cc1ccc(Cl)cc1)C2	14
c1cnc(N2CCO[C@H]3CN(CC4CCC4)C[C@H]32)cn1	62
C=C(C)CN1CCN(Cc2nccn2C)C(C)C1 (centres undefined)	42.45
Cc1ccccc1C1CCN(C(=O)CCNC(=O)C(C)(C)C)C1 (centres undefined)	-66.4
O=C(c1ccc2c(c1)OCO2)N1CCCSCC1CN1CCCC1 (centres undefined)	3.16
COCC1CN(C(=O)c2ccnnc2)Cc2c1cnn2C (centres undefined)	48.3
COc1ccc(C)cc1C(C)NS(=O)(=O)c1ccc2c(c1)CCC(=O)N2 (centres undefined)	54.5
O=C(C1CCC1)N1CCN(c2snc3ccccc23)CC1	32.8
COCc1nnc(C(=O)N2CC(N3CCCCC3)C2)o1	10.6
CCC(CO)N(Cc1cccnc1)C(=O)c1ccc(C)[nH]c1=O (centres undefined)	35.1
CN1CC2(CCN(Cc3ncc[nH]3)CC2)CC1=O	53.7
CNS(=O)(=O)c1ccc(CNC(=O)N2CCOC(C)C2)cc1 (centres undefined)	50
O=C(c1cccnc1)N1CCn2nnc(COc3cccnc3)c2C1	47.8

SMILES	INHIBITION [%]
CCn1ncc(S(=O)(=O)N2CCCC3(CC=CNC3=O)C2)c1C (centres undefined)	46.2
CCOCCCn1c(NC(=O)c2cnn(C)c2)nc2ccccc21	-4.73
COCc1nc(C(=O)N2CCCC2c2ccncc2)cs1 (centres undefined)	29.7
Cc1cc(NCCNS(=O)(=O)c2cn(C)nc2C)c2ccccc2n1	-5.8
O=C(CC1CCCC1)N1CC[C@H]2[C@H]1CCN2c1nncs1	43.8
CCOCC(=O)N1CC[C@H]2OCC[C@@]2(COc2ncccc2F)C1	-23.4
CS(=O)(=O)c1snnc1C1CCCN(Cc2ccncc2)C1 (centres undefined)	9.93
CCCS(=O)(=O)N1C[C@@H]2C[C@H](C(=O)Nc3cccnc3)[C@H](C1)O2	34.6
O=C(CC1CCCC1)N1CCN2C[C@@H](CO)[C@H](c3ccccc3)[C@H]2C1	-16.4
CCc1[nH]nc(NC(=O)c2cc[nH]n2)c1C	0.342
CS(=O)(=O)N1CCc2ncc(CNC(=O)C3CCC3)n2CC1	-18.2
CNC(=O)CCc1cc(C2CCCCN2C)nc(C)n1 (centres undefined)	-11.3
CCc1ccc(S(=O)(=O)NCC2CCN(c3cnccn3)CC2)s1	83
O=C(NCc1nn(-c2ccccc2)c2c1CCC2)NC1CCOCC1	-6.11
CC(=O)N1CCC(N[C@@H]2CO[C@H](CNC(=O)c3cccs3)[C@H]2O)CC1	60.9
CC(C)c1nc(CN(C)C(=O)c2ccc(CN3CCCCC3)cc2)cs1	65.3
CC(=O)N1CCC(NC(=O)c2cc(Cl)ccc2O)CC1	61
COc1ccc2c(c1)CN(C)C(=O)CCN2CC(O)C(F)(F)F (centres undefined)	-8.04
COc1ccc(-c2csc3c2c(N)nc(=O)n3CCCN(C)C)cc1	60.1
Cc1cccc(CC(=O)NC2CCN(C(=O)NC(C)(C)C)CC2)c1	-38.4
O=C(NCCC(=O)N1CCCCCC1)c1c(O)cc(F)cc1F	29.5
N#Cc1ccccc1C(=O)N1C[C@@H]2CC[C@H]1CN(c1ncccn1)C2	12.9
Cn1cc(CN2C[C@@H]3COC[C@H](C(=O)Nc4cccnc4)[C@@H]3C2)cn1	0.542
CNC(=O)CS(=O)(=O)Cc1cc(Cl)c2c(c1)OCCO2	21.5
